“And” between values parts separate entries of the source, which are not always exact repeats. Equal entries are not always repeated. Results filed as inconclusive are left out. The source made the active and inactive calls. The calls were made as follows, unless noted: active = hit-call score of the fitted dose curve at least 0.9, where 1 is the maximum; inactive = score below 0.9.
Assays:
[1] = biological target: human Thyroid Receptor alpha (THRa1), THRA (gene 7067) (UniProt P10827); experiment: ATG_THRa1_TRANS: Attagene TRANS-FACTORIAL HepG2 Assay for human Thyroid Receptor alpha (THRa1) (AID 2283014; active = hit-call score of the fitted dose curve at least 0.9, where 1 is the maximum)
human Thyroid Receptor alpha (THRa1), THRA (gene 7067), sequence (P10827 whole entry, looked up, the tested form may be a part): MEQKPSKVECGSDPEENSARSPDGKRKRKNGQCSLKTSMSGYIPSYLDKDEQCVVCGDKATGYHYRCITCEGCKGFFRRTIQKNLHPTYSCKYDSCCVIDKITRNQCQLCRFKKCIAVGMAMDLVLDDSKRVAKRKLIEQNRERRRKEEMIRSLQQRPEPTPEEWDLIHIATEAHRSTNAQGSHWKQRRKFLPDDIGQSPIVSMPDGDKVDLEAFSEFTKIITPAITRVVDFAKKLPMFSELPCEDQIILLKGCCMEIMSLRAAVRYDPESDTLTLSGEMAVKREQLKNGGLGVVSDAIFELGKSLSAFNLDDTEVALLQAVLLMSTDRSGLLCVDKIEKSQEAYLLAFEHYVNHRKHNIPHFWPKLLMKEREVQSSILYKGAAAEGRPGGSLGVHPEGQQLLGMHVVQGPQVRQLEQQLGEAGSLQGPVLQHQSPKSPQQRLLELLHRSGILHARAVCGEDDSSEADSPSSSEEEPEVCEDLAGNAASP
Method in brief: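 Measured here is mRNA from a GAL4-UAS reporter in transfected HepG2 cells carrying a Gal4-fused receptor, 24 h post-dose. DMSO served as negative control and baseline.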

[2] = read-out: E-selectin (Homo sapiens) (UniProt P16581); experiment: BSK_3C_Eselectin: BioMAP Diversity Plus: 3C Assay for Eselectin Biomarker Activity (AID 2283015); settings: primary human endothelial cells (HUVEC); actives raise or lower the signal
Method in brief: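 Endpoint derived by bidirectional fitting against DMSO vehicle; signal is ELISA-detected E-selectin from primary HUVEC at 24 h post-dosing, with parallel SRB staining (0.1% SRB, 560 nm) flagging cytotoxicity.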

[3] = read-out: Interleukin-1 alpha (IL1a), IL1A (gene 3552); experiment: BSK_BE3C_IL1a: BioMAP Diversity Plus: BE3C Assay for Interleukin-1 alpha (IL1a) Biomarker Activity (AID 2283016); settings: primary human bronchial epithelial cells; actives raise or lower the signal
Method in brief: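 ELISA read-out of IL-1a from human lung bronchial epithelial primary cells, 24 h post-dose. Gain or loss of signal fitted relative to DMSO negative control.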

[4] = read-out: Monocyte Chemoattractant Protein-1 (MCP1), CCL2 (gene 6347); experiment: BSK_3C_MCP1: BioMAP Diversity Plus: 3C Assay for Monocyte Chemoattractant Protein-1 (MCP1) Biomarker Activity (AID 2283017); settings: primary human endothelial cells (HUVEC); actives raise or lower the signal
Method in brief: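 Using human vascular primary endothelium, researchers measured MCP-1 by ELISA 24 h after treatment, with DMSO serving as negative control for bidirectional fitting.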

[5] = read-out: Monocyte Chemoattractant Protein-1 (MCP1), CCL2 (gene 6347); experiment: BSK_4H_MCP1: BioMAP Diversity Plus: 4H Assay for Monocyte Chemoattractant Protein-1 (MCP1) Biomarker Activity (AID 2283018); settings: primary human endothelial cells (HUVEC); actives raise or lower the signal
Method in brief: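 HUVEC primary cells, 24 h post-dose, MCP-1 by ELISA. Gain or loss of signal fitted bidirectionally vs DMSO baseline. Cytotoxicity: SRB stain (0.1% after 10% TCA fixation), read 560 nm, parallel cultures.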

[6] = read-out: Human Leukocyte Antigen - DR isotype (HLADR), HLA-DRA (gene 3122); experiment: BSK_3C_HLADR: BioMAP Diversity Plus: 3C Assay for Human Leukocyte Antigen - DR isotype (HLADR) Biomarker Activity (AID 2283019); settings: primary human endothelial cells (HUVEC); actives raise or lower the signal
Method in brief: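 Compound added to primary HUVEC cultures, 24 h incubation, then HLA-DR determined by ELISA; endpoint derived by bidirectional fitting relative to DMSO negative control.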

[7] = read-out: Interleukin-8 (IL8), CXCL8 (gene 3576); experiment: BSK_3C_IL8: BioMAP Diversity Plus: 3C Assay for Interleukin-8 (IL8) Biomarker Activity (AID 2283020); settings: primary human endothelial cells (HUVEC); actives raise or lower the signal
Method in brief: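 HUVEC, 3C stimulation; 24 h compound exposure; IL-8 read by ELISA; gain or loss of signal fitted relative to DMSO control.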

[8] = read-out: Monokine induced gamma interferon (MIG), CXCL9 (gene 4283); experiment: BSK_3C_MIG: BioMAP Diversity Plus: 3C Assay for Monokine induced gamma interferon (MIG) Biomarker Activity (AID 2283021); settings: primary human endothelial cells (HUVEC); actives raise or lower the signal;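 as to AC50: MIG protein level measured by immunoassay in the treated endothelial cultures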
Method in brief: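 HUVEC, 3C system; 24 h chemical exposure; MIG by ELISA; bidirectional fit vs DMSO baseline.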

[9] = biological target: human Vitamin D Receptor (VDR), VDR (gene 7421) (UniProt P11473); experiment: ATG_VDR_TRANS: Attagene TRANS-FACTORIAL HepG2 Assay for human Vitamin D Receptor (VDR) (AID 2283022; active = hit-call score of the fitted dose curve at least 0.9, where 1 is the maximum)
human Vitamin D Receptor (VDR), VDR (gene 7421), sequence (P11473 whole entry, looked up): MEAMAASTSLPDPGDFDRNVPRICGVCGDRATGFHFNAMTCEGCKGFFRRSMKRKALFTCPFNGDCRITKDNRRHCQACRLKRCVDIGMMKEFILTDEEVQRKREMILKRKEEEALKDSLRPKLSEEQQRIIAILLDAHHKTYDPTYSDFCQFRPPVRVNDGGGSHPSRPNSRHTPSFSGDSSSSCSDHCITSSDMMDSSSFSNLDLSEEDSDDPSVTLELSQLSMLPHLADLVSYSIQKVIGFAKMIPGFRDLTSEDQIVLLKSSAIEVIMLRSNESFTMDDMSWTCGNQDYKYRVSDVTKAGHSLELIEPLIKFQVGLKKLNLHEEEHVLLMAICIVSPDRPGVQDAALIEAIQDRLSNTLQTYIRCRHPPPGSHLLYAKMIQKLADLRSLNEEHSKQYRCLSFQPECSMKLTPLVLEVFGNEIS
Method in brief: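 Multiplexed TRANS reporter in HepG2; 24 h treatment; reporter mRNA by RT-PCR plus capillary electrophoresis; upregulation scored relative to DMSO.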

Measured: AC50

E-selectin (Homo sapiens), sequence (P16581 whole entry, looked up): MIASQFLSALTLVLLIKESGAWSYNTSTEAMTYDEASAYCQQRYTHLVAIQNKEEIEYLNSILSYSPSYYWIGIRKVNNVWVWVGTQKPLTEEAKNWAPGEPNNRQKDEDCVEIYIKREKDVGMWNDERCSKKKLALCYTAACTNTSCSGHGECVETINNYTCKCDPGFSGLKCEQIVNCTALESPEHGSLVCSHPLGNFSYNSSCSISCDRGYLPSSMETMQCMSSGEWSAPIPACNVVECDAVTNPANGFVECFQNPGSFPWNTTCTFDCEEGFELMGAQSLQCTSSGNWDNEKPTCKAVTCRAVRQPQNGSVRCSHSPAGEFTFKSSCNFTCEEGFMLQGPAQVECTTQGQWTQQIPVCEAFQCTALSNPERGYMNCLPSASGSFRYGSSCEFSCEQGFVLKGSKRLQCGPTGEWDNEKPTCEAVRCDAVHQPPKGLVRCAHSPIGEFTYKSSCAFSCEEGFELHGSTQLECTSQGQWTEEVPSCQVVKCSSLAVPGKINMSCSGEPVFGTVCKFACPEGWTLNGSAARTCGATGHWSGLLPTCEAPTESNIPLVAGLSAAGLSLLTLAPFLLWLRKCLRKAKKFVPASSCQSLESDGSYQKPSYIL

COC(=O)CSc1cc(N=c2sc(=O)n3n2CCCC3)c(F)cc1Cl
not listed: [9]
inactive: all other assays above

CCCOC(=O)NCCCN(C)C
not listed: [1]
inactive: all other assays above

CCCCOCCOCCOCc1cc2c(cc1CCC)OCO2
not listed: [1] | [9]
inactive: all other assays above

CCOC(=O)C(C)Oc1ccc(Oc2cnc3cc(Cl)ccc3n2)cc1 (stereo not given)
not listed: [1] | [9]
inactive: all other assays above

N[C@@H](Cc1cc(I)c(Oc2ccc(O)c(I)c2)c(I)c1)C(=O)O
not listed: [1]
inactive: all other assays above

N#CSCSc1nc2ccccc2s1
inactive: [1] | [9]
active: [2] 7.25 µM and 9.01 µM | [3] 6.07 µM and 10.3 µM | [4] 5.23 µM and 12.1 µM | [5] 4.06 µM and 12.2 µM | [6] 2.3 µM and 5.63 µM | [7] 8.35 µM and 14.4 µM | [8] 11 µM and 11.9 µM

CCN(Cc1c(F)cccc1Cl)c1c([N+](=O)[O-])cc(C(F)(F)F)cc1[N+](=O)[O-]
active: [5] 11.3 µM | [6] 5.69 µM
not listed: [1] | [9]
inactive: all other assays above

C#CCOC(=O)[C@@H](C)Oc1ccc(Oc2ncc(Cl)cc2F)cc1
not listed: [1]
inactive: all other assays above

CCN(CC)C(=O)c1cccc(C)c1
inactive: all assays above

CC(=O)S[C@@H]1CC2=CC(=O)CC[C@]2(C)[C@H]2CC[C@@]3(C)[C@@H](CC[C@@]34CCC(=O)O4)[C@H]12
inactive: [1] | [3] | [8] | [9]
active: [2] 20 µM | [4] 27.7 µM | [5] 20 µM | [6] 26.3 µM | [7] 18.9 µM

CCCCCOC(=O)COc1cc(N2C(=O)C3=C(CCCC3)C2=O)c(F)cc1Cl
active: [6] 19.2 µM
not listed: [1]
inactive: all other assays above

COC(=O)c1ccccc1S(=O)(=O)NC(=O)Nc1nc(OC(F)F)cc(OC(F)F)n1
not listed: [1]
inactive: all other assays above

CCSC(=O)N(CC(C)C)CC(C)C
not listed: [1] | [9]
inactive: all other assays above

O=C(O)c1ccccc1
not listed: [1]
inactive: all other assays above

C=CCOC(Cn1ccnc1)c1ccc(Cl)cc1Cl (stereo not given)
active: [5] 27.7 µM | [6] 13.6 µM
not listed: [1]
inactive: all other assays above

OB(O)O
not listed: [1]
inactive: all other assays above

COCCO
not listed: [1]
inactive: all other assays above

CSC(=O)c1cccc2nnsc12
inactive: all assays above

COC(=O)c1ccc(CNS(C)(=O)=O)cc1S(=O)(=O)NC(=O)Nc1nc(OC)cc(OC)n1
inactive: all assays above

CCCCC(CC)CN1C(=O)C2C3C=CC(C3)C2C1=O (stereo not given)
active: [5] 19.2 µM | [6] 30.6 µM
not listed: [1] | [9]
inactive: all other assays above

CC(=O)[C@H]1CC[C@H]2[C@@H]3CCC4=CC(=O)CC[C@]4(C)[C@H]3CC[C@]12C
active: [2] 10.1 µM | [4] 8.12 µM | [5] 12.7 µM | [6] 20 µM | [7] 20 µM
inactive: [3] | [8] | [9]

O=C(O)C1(C(=O)Nc2ccc(Cl)cc2Cl)CC1
active: [6] 4.68 µM
not listed: [1]
inactive: all other assays above

CC1(C)C(C=C(Cl)Cl)C1C(=O)OCc1cccc(Oc2ccccc2)c1 (stereo not given)
active: [6] 5.44 µM
inactive: all other assays above

COC(=O)c1c(Cl)nn(C)c1S(=O)(=O)NC(=O)Nc1nc(OC)cc(OC)n1
inactive: all assays above

O=C(Nc1ccc([N+](=O)[O-])cc1Cl)c1cc(Cl)ccc1O
active: [3] 148 nM | [6] 0.169 µM
not listed: [5] | [9]
inactive: all other assays above

c1ccc(Nc2ccccc2)cc1
active: [6] 13.5 µM
not listed: [1]
inactive: all other assays above

CCOC(=O)[C@H](C)Oc1ccc(Oc2nc3ccc(Cl)cc3o2)cc1
active: [6] 7.25 µM
not listed: [1]
inactive: all other assays above

CCCCCCC(C)OC(=O)COc1nc(F)c(Cl)c(N)c1Cl (stereo not given)
inactive: [3] | [9]
active: [2] 31.4 µM | [4] 30.8 µM | [5] 32.3 µM | [6] 31.6 µM | [7] 36.5 µM | [8] 37.7 µM

Oc1ccc(C(c2ccc(O)cc2)C(Cl)(Cl)Cl)cc1
inactive: [1] | [9]
active: [2] 27.3 µM | [3] 31500 nM | [4] 29.1 µM | [5] 14.6 µM | [6] 33.5 µM | [7] 15.5 µM | [8] 30.7 µM

COC(=O)c1ccc(I)cc1S(=O)(=O)NC(=O)Nc1nc(C)nc(OC)n1
not listed: [1] | [9]
inactive: all other assays above

COc1c(Cl)ccc(Cl)c1C(=O)O
inactive: all assays above

— PubChem BioAssay (EPA / NIEHS)
